# Hits are enriched below; roughly 10% of the tested compounds scored in any of these assays.
# 3T3 cytotox = Cytotoxic Profiling in NIH 3T3 Cell Line of Diverse Libraries Using Quantitative High-Throughput Screening; AID 1345082, 2018; hit rate 4.3% among 94,000; Potency, µM (highest dose often 96.7 µM), inactives show top-dose activity change, negative = cytotoxicity, most hits filed as inhibitors; NIH 3T3 viability, CellTiter-Glo ATP luminescence, 48-72 h; also: % is scaled to controls: 0 for no effect and ±100 for the full control effect; nearly all actives have a fitted effect of over 55% in size
#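 Luminescent ATP readout (CellTiter-Glo, 10 min RT) after 48 or 72 hr compound exposure of NIH 3T3 cells seeded at 400 cells/well in 1536-well format; quantitative HTS.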
# GPT2 inhibitor = Primary qHTS assay for inhibitors of Glutamate pyruvate transaminase 2 (GPT2). Potency, µM (top dose mostly 57.7 µM), for inactives: top-dose activity change, negative = inhibition, usual class: inhibitors. Recombinant GPT2, coupled pyruvate oxidase/HRP Amplex Red fluorescence. hit rate 0.25% among 100,000. AID 1671188, 2021. Alanine aminotransferase 2 (Homo sapiens), Q8TD30; also: % is scaled to controls: 0 for no effect and ±100 for the full control effect; nearly all actives have a fitted effect of over 60% in size
#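 GPT2 10ng/uL, a-KG 250uM, L-Ala 2mM, HEPES pH7.5 + 0.0001% Tween; 30 min RT. Then Amplex mix (PO/HRP/ThPP), 30 min RT dark, fluorescence. AOA 50uM used as positive control.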
# HEK293 tox = Cytotoxic Profiling in HEK 293 Cell Line of Diverse Libraries Using Quantitative High-Throughput Screening | HEK 293 viability, ATP luminescence (CellTiter-Glo), 48-72 h | hit rate 6.6% among 94,000 | Potency, µM (doses to about 115 µM), without a hit: at the highest dose activity change, negative = cytotoxicity, hits mostly inhibitors; also: % is scaled to controls: 0 for no effect and ±100 for the full control effect; nearly all actives have a fitted effect of over 60% in size
#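 Viability of HEK 293 cells, plated at 250 cells/well, was judged by cellular ATP after compound treatment for 48 or 72 hr. Luminescence was imaged 10 min after CellTiter-Glo addition at room temperature.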
# NPR1 antag = Natriuretic polypeptide receptor (hNpr1) antagonism - Primary qHTS; Potency, µM (titrated, usually from 46.3 µM), inactives show at the highest dose activity change, negative = inhibition, actives largely listed as inhibitors; Atrial natriuretic peptide receptor 1 (Homo sapiens), P16066; HEK293 hNpr1 GloSensor cGMP, ANP-stimulated luminescence; hit rate 1.6% among 76,000; calls by dose curve; also: % is scaled to controls: 0 for no effect and ±100 for the full control effect; nearly all actives have a fitted effect of over 60% in size
# Target sequence (P16066 whole entry, looked up): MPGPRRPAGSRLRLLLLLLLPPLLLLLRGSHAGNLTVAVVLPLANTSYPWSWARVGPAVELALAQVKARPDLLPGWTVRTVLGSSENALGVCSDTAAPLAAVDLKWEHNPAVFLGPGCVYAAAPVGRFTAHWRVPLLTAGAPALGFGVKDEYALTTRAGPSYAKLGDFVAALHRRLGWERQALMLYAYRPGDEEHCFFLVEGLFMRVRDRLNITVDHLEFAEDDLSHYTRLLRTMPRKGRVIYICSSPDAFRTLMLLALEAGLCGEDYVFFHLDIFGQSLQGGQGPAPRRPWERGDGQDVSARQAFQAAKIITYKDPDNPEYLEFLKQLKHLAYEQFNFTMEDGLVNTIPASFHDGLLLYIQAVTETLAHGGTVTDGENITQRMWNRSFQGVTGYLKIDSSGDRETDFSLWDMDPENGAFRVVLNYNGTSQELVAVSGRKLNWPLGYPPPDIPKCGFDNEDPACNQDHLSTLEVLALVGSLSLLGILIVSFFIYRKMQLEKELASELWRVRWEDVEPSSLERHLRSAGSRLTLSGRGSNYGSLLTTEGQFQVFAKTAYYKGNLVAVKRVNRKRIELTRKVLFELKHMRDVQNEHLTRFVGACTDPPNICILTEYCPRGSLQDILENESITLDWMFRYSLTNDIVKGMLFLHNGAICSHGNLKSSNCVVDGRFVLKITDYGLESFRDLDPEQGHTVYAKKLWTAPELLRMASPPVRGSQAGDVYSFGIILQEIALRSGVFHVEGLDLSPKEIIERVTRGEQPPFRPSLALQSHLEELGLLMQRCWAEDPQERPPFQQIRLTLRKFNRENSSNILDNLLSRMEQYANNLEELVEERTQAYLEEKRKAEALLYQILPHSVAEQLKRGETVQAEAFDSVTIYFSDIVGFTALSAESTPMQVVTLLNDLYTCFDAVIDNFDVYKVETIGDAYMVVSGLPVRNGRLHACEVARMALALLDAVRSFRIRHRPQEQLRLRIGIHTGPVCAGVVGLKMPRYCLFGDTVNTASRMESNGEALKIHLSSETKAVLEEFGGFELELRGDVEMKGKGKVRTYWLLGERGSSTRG
#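 Compound pre-incubated 30 min at room temperature on GloSensor-loaded HEK293 cells stably carrying hNpr1 and the pGS-40F cGMP biosensor. Stimulation uses hNppA at 0.1 nM final; luminescence is taken at baseline and 20 min post-agonist.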
# FLuc inh-1 = Firefly luciferase inhibition profiling of diverse chemical library using quantitative high-throughput screening. Luciferin 4-monooxygenase (Photinus pyralis), P08659. purified P. pyralis luciferase, luminescence, biochemical. Potency, µM (doses to about 115 µM), hits mostly inhibitors. hit rate 2.5% among 76,000; also: % is scaled to controls: 0 for no effect and ±100 for the full control effect; nearly all actives have a fitted effect of over 65% in size
#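 Luminescence read by CCD imager after adding enzyme (10nM final) to wells holding compound, titrated in qHTS. Substrates 10uM each D-luciferin and ATP; buffer 50mM Tris acetate pH 7.5, 10mM Mg acetate, Tween-20, BSA.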
# FLuc SDR no ATP = Firefly luciferase (FLuc-C-HiBiT) SDR gain of signal screen - without ATP; shares compounds with FLuc inh-1; Purified FLuc-C-HiBiT, Nano-Glo HiBiT luminescence, no ATP; Potency, µM (top dose mostly 32.7 µM), inactives show top-dose activation (signal gain), hits mostly activators; hit rate 7.8% among 1,300; AID 1963318, 2024; also: nearly all actives have a fitted effect of over 55% in size
# FLuc SDR ATP = Firefly luciferase (FLuc-C-HiBiT) SDR gain of signal screen - plus ATP. Potency, µM (highest dose often 32.7 µM), without a hit: at the top dose activation (gain of signal), usual class: activators. shares compounds with FLuc inh-1. hit rate 8.7% among 1,300. purified FLuc-C-HiBiT + ATP, HiBiT complementation luminescence;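 also: signal reports ligand binding via conformational change of the enzyme rather than luciferase catalysis; % of control where 0% means no effect; nearly all actives have a fitted effect of over 55% in size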
# FLuc inh-2 = Firefly luciferase (FLuc-C-HiBiT) enzymatic inhibition screen - Functional assay; Potency, µM (titrated, usually from 32.7 µM), for inactives: at the highest dose activity change, negative = inhibition, most hits filed as inhibitors; shares compounds with FLuc inh-1; hit rate 42% among 1,300; purified FLuc-C-HiBiT enzyme, luciferin luminescence; also: % is scaled to controls: 0 for no effect and ±100 for the full control effect; nearly all actives have a fitted effect of over 70% in size
# * hit, by the source's call; i = inactive; ? = inconclusive; . = no result given; [ ] = dose if it differs, or a comment. Unless noted, calls follow the shape of the dose curve; as a rule, active = well fitted curve in the direction sought with a large enough effect; inconclusive = small, poorly fitted or top-dose-only effect, or another doubt; inactive = no such curve, though single readings can be large; an effect the other way counts as inactive or inconclusive. Potency is read from the fitted curve at half-maximal effect.
SMILES,3T3 cytotox,GPT2 inhibitor,HEK293 tox,NPR1 antag,FLuc inh-1,FLuc SDR no ATP,FLuc SDR ATP,FLuc inh-2
O=C(Nc1cccnc1)c1nc2c(o1)CCN(Cc1ccc(O)cc1)CC2,.,.,.,.,.,22.8%[49.3 µM],16.2%[49.3 µM],?
COc1ccccc1-c1cccc(CN2CCC(NC(=O)c3ccccc3)CC2)c1,?,-11.7%,?,.,.,.,.,.
N#Cc1ccc(CN2CCCCCCNC(=O)[C@@H]3C[C@@H](C(=O)N4CCc5ccccc5C4)C[C@@H]32)cc1,?,1.2%,?,-14.2%,i,.,.,.
C[S+](=O)([O-])CCn1ncc2cc(OCc3cccc(-c4ccccc4O)c3)ccc21,?,1.6%[88.5 µM],35.5µM*,31.6µM*,3.98µM*,18.9%[49.3 µM],16.1%[49.3 µM],14.3µM*
O=C(CC1=C2CCCCC2N(Cc2ccccc2)C1=O)NCCN1CCCC1 (stereo unspecified),1.7%,4.9%,i,.,.,.,.,.
CCC(CC)C(=O)Nc1cccc(-c2nc3ccccc3s2)c1,.,.,.,.,.,26.2%,7.3%,?
COc1ccc(Nc2cc3c(nc2OC)nc(CCc2ccccc2)n3C)cn1,?,-7.5%[88.5 µM],?,-24.5%[70.6 µM],6.31µM*,15.5%[49.3 µM],19.1%[49.3 µM],?
C[S+](=O)([O-])CCn1ncc2cc(OCc3cccc(-c4ccc(F)cc4)c3)ccc21,?,-32.2%[88.5 µM],?,25.1µM*,10µM*,13.1%[49.3 µM],11.7%[49.3 µM],?
Cn1c([C@H]2CCN(Cc3ccccc3)C2)nc2ccccc21,?,1.3%[88.5 µM],?,-15.4%[70.6 µM],i,.,.,.
COc1ccc(C2Cn3cnc(C(=O)N4CCC(C(=O)NCCC5=CCCCC5)CC4)c3CO2)cc1 (stereo unspecified),i,i,0.8%,3.9%,i,.,.,.
CC(C)c1cccc(NC(=O)C2CCN(C(=O)c3ncn4c3COC(c3ccccc3)C4)CC2)c1 (stereo unspecified),3.8%,i,?,-14.8%,3.55µM*,13.1%,?,7.85µM*
COc1ccc(OCc2nc3c(n2Cc2ccccc2)C(=O)N(Cc2ccccc2F)CCN3)cc1OC,?,-15.9%,?,-16.6%,i,.,.,.
CC(C)c1ccc(NC(=O)C2CCN(C(=O)c3ncn4c3COC(c3ccccc3)C4)CC2)cc1 (stereo unspecified),i,-7.4%,5.9%,-22.6%,2.51µM*,13.1%,?,3.51µM*
COc1ccc(NC(=O)Cn2c(SCc3ccc(C)cc3)nc3cccnc32)cc1OC,.,.,.,.,.,1.4µM*,?,0.7µM*
Cc1ccc(NC(=O)c2ccc3snnc3c2)cc1C,.,.,.,.,.,17.7%,?,?
O=C(O)CCC(=O)N1Cc2ccccc2CC2(CCCN2CC2CCNC2)C1 (stereo unspecified),-7.1%,i,-6.3%,.,.,.,.,.
O=C(COc1ccccc1[N+](=O)[O-])Nc1cccc(-c2nc3ccccc3s2)c1,.,.,.,.,.,12.4%,10.5%,-14.1%
CCCc1ncncc1C(=O)N1CCc2onc(-c3ccccc3F)c2C1,-0.3%,i,-2.7%,5.2%,i,.,.,.
CCOc1ccc(NC(=O)c2ccc3c(c2)N(CC)C2CCCCCN2C3=O)cc1 (stereo unspecified),?,i,?,-2.5%,i,.,.,.
CCn1cc(S(=O)(=O)N2CCCC(Cc3ncc(C)n3Cc3ccccc3)C2)cn1 (stereo unspecified),-2.8%,-0.8%,-24.2%,0.2%,i,.,.,.
CCOC(=O)c1ccc(NC(=O)c2csc3c2CCCC3)cc1,.,.,.,.,.,15.6%,10.9%,?
Cc1ccccc1-c1cc(C(=O)NCc2cccnc2)c2c(c1)ncn2C,?,?,-24.8%[172 µM],-4.8%[70.6 µM],i,.,.,.
CCCC(=O)Nc1cnc(-c2ccc(C)cc2)nc1,-7.5%,i,?,?,2µM*,?,?,3.51µM*
COCCCNC(=O)c1nc2sccn2c1-c1ccc(F)cc1,?,1.0%[88.5 µM],-18.7%[172 µM],.,.,.,.,.
COCc1ccc2c(c1)c(OC(C)(C)C(=O)NCc1ccncc1)nn2Cc1cccnc1,?,1.3%,-10.1%,-1.5%,i,.,.,.
SMILES,3T3 cytotox,GPT2 inhibitor,HEK293 tox,NPR1 antag,FLuc inh-1,FLuc SDR no ATP,FLuc SDR ATP,FLuc inh-2
CCC(CC)C(=O)NCc1cccnc1Oc1cccc(C(F)(F)F)c1,-24.0%,i,?,1.1%,i,.,.,.
CC(=O)c1cccc(Nc2nn(-c3ccc(OC(F)(F)F)cc3)nc2C(C)=O)c1,.,.,.,.,.,24.1%,13.8%,?
CC1=C[C@@H](CNS(=O)(=O)c2ccccc2)[C@H](C(C)C)C[C@H]1CC(=O)NCCN(C)C,?,-1.1%,?,-0.9%,i,.,.,.
O=C(NCCc1cnc[nH]1)c1nc(-c2ccccc2)cc2[nH]ccc12,?,0.9%[88.5 µM],?,-12.8%[70.6 µM],i,.,.,.
COc1ccc(-c2nc(C)c(CCNC(=O)c3cccs3)s2)cc1,.,.,.,.,.,24.3%,17.0%,?
O=C(Cc1ccc(F)cc1)N1CCC(C(=O)N2CCC(c3nc4ccncc4[nH]3)C2)CC1 (stereo unspecified),-19.4%,-6.2%,-28.8%,.,.,.,.,.
CCOc1ccc(NC(=O)C2CCN(C(=O)c3ncn4c3COC(c3ccccc3)C4)CC2)cc1 (stereo unspecified),i,4.7%,15.9%,-5.1%,12.6µM*,13.5%,?,7µM*
Cc1cccc(OCC(=O)Nc2cccc(-c3nc4ccccc4s3)c2)c1,.,.,.,.,.,13.7%,9.7%,?
Cc1ccc(OCC(=O)Nc2cccc(-c3nc4ccccc4s3)c2)cc1,.,.,.,.,.,13.6%,13.0%,9.89µM*
